assay: A549 cell viability effects, profiling panel, calcein-AM fluorescence, 48 h, basal (AID 1162); conditions: higher = more signal; also: test concentration not given here

Structure (SMILES)	z-score
CCCNC(=O)[C@@]1(Sc2ccc(C)cc2)CC(=O)N(Cc2ccccc2Cl)[C@@H]1c1ccc(CO)cc1I	1.43
C=CCN1Cc2ccccc2[C@H]2OC(c3ccc(OCCCO)cc3)=N[C@@]2(CCS(=O)(=O)c2ccccc2)C1=O	0.0622
[N-]=[N+]=Nc1ccccc1C[C@]1(C(=O)N2CCOCC2)N=C(c2ccc(OCCCO)cc2)O[C@H]1c1ccccc1N=[N+]=[N-]	0.961
C[C@]1(C(=O)O)c2ccccc2C(=O)N(Cc2cc(F)cc(C(F)(F)F)c2)[C@H]1c1ccc(CO)cc1	0.653
CC(C)c1nc2cc(Br)ccc2c(=O)o1	-0.374
CN(C)CCCC[C@@H]1NC(=O)[C@H]2C[C@@H](C(=O)O)[C@@H](c3ccc(O)cc3)N2C1=O	0.151
CN1C(=O)C2C(C3CC3)C=C3CN(Cc4cccc(Cl)c4)[C@@H]([C@@H](O)Cc4ccccc4)C3C2C1=O (some centres undefined)	1.19
C=CCC(OC(C)=O)[C@@H]1[C@@H](N(Cc2ccc(-c3cccc(C(F)(F)F)c3)o2)C(=O)c2ccc(-c3ccccc3)cc2)c2cc(OCCCO)ccc2N1C(=O)c1ccc2ccccc2c1 (some centres undefined)	0.965
CCCCC(O)C1C=CC2C(=O)N(c3ccccc3)C(=O)C2N1Nc1ccc(C#N)cc1 (centres undefined)	0.233
NC(=O)N1C(=O)C2C(C1=O)C1C=C(CCCO)C2C(c2ccc(CN3CCCC3)cc2)N1Cc1sc2ccccc2c1Cl (centres undefined)	-0.142
CC(C)=CCCC(C)=CC(O)C1C=CC2C(=O)NC(=O)C2N1Nc1ccccn1 (centres undefined)	0.531
Cc1ccc(S[C@]2(C(=O)NCCCN(C)C)CC(=O)N(C3Cc4ccccc4C3)[C@@H]2c2ccc(CO)cc2I)cc1	0.691
COc1ccc(C#Cc2ccc3c(c2)[C@]2(C(=O)N3)[C@H](C(=O)O)[C@H]3C(=O)O[C@H](c4ccccc4)[C@H](c4ccccc4)N3[C@@H]2c2ccccc2OCCO)cc1	-1.23
COc1ccc(CCNC(=O)[C@@H]2c3ccccc3C(=O)N(Cc3ccccc3OC)[C@H]2c2ccc(CO)cc2)cc1	0.41
C=CCC(OC(C)=O)[C@@H]1[C@@H](N(Cc2cccc3ccccc23)C(=O)Cc2ccc(OC)cc2)c2cc(OCCCO)ccc2N1C(=O)Cc1ccc2ccccc2c1 (some centres undefined)	-0.105
CC(C)(C)OC(=O)CC[C@@]1(C(=O)NCCN2CCOCC2)N=C(c2ccc(OCCCO)cc2)O[C@@H]1c1ccccc1CN=[N+]=[N-]	-0.34
CC(C)NC(=O)[C@@]1(C)c2ccccc2C(=O)N(Cc2ccccc2)[C@H]1c1ccc(CO)cc1	0.389
CN(C)c1ccc(C(O)C2C=CC3C(=O)N(Cc4ccccc4)C(=O)C3N2n2cnnc2)cc1 (centres undefined)	0.566
COc1ccc(C(=O)Nc2ccc(CN3C(=O)[C@@]4(O[C@@H](CCn5cc(CCO)nn5)[C@H]([Si](C)(C)c5ccc(OC)cc5)[C@H]4C)c4ccccc43)cc2)cc1	-0.883
CC(C)C[C@H]1NC(=O)C([C@@H](C)OCc2ccccc2)NC(=O)[C@@]23C(=O)N[C@@H](Cc4ccccc4)C2[C@H](C)[C@@]2(C)O[C@H]2C3/C=C/C/C=C\CNC1=O (some centres undefined)	-0.469
COc1ccc([Si](C)(C)[C@@H]2[C@@H](CC(=O)N3CCC[C@H]3CO)O[C@]3(C(=O)N(Cc4cccc(N5CCCCC5=O)c4)c4ccccc43)[C@H]2C)cc1	-0.158
CO[C@H]1O[C@H](CO)[C@@H](OC(=O)Nc2ccccc2-c2ccccc2)[C@H](OC(=O)Nc2ccccc2)[C@H]1OC(=O)Nc1ccccc1	-1.66
CCCCC(O)C1C=CC2C(=O)N(c3ccccc3)C(=O)C2N1Nc1ccc([N+](=O)[O-])cc1 (centres undefined)	0.286
C=CCNC(=O)[C@@H]1[C@H]2C(=O)O[C@H](c3ccccc3)[C@H](c3ccccc3)N2[C@H](c2ccc(OCCO)cc2)[C@@]12C(=O)Nc1ccc(C#CC3(O)CCCCCC3)cc12	-0.134
CN1C(=O)C2C(C1=O)C1C=C(c3ccc(CO)cc3)C2C(C2CC2)N1C (centres undefined)	0.632
COC(=O)[C@@]1(Cc2ccc(F)cc2)[C@H]2c3cc(C(=O)N4CCCC4)n(Cc4ccccn4)c3C[C@H]2CN1C(=O)c1ccccc1	-0.94
NC(=O)N1C(=O)C2C(C1=O)C1C=C(CCCO)C2C(c2ccc(CN3CCCC3)cc2)N1Cc1cc2c(cc1Br)OCO2 (centres undefined)	-1.05
CCCCN1CC=CC23O[C@@H]4/C=C\CCCOC(=O)C4[C@H]2C(=O)N(C(CO)C(C)C)[C@@H]3C1=O (some centres undefined)	0.374
O=C1O[C@H](c2ccccc2)[C@H](c2ccccc2)N2[C@H]1[C@@H](C(=O)N1CCN(c3ncccn3)CC1)[C@]1(C(=O)Nc3ccc(C#CCCO)cc31)[C@H]2c1ccc(O)cc1	0.356
